Here are results for 23 compounds from PubChem BioAssay (Tox21).

The nature of experiment [1]: qHTS RealTime-Glo MT Cell Viability Assay in HEK293 cells - 16 hour (AID 1224872). Note: nearly all actives have a fitted effect of over 50% in size. Summed up:
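Nonlytic real-time viability readout: viable cells convert prosubstrate to NanoLuc substrate, giving luminescence proportional to live cell number. HEK293, 600 cells/well, compound added after 5 h, continuous culture at 37 C.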

The nature of experiment [2]: qHTS RealTime-Glo MT Cell Viability Assay in HepG2 cells - 8 hour (AID 1224873). Note: nearly all actives have a fitted effect of over 55% in size. Summed up: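 Real-time viability: cells seeded at 600 per well together with NanoLuc and cell-permeant prosubstrate, compounds added after 5 h incubation. Luminescence tracked at 0, 8, 16, 24, 32 and 40 h of exposure.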
Experiment [3] in a line: A CellTox Green Cytotoxicity Assay to monitor cytotoxicity in HEK293 cells - 24 hour (AID 1224875). Note: nearly all actives have a fitted effect of over 45% in size. The method in brief: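 Fluorescence intensity, read at 0, 8, 16, 24, 32 and 40 h of compound treatment, reflected dye binding to DNA of dead HEK293 cells; compounds (23 nL, DMSO) were added 5 h after plating cells with reagent.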
The nature of experiment [4]: A CellTox Green Cytotoxicity Assay to monitor cytotoxicity in HepG2 cells - 16 hour (AID 1224876). Note: nearly all actives have a fitted effect of over 45% in size. Summed up: (§1)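 Using 1536-well format, dye-containing HepG2 suspension was seeded, allowed 5 h at 37 C/5% CO2, dosed by pintool with compounds, positive and negative controls, and imaged for fluorescence across 40 h.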
A short description of experiment [5]: qHTS RealTime-Glo MT Cell Viability Assay in HepG2 cells - 32 hour (AID 1224877). Note: nearly all actives have a fitted effect of over 55% in size. The method in brief: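 Luminescence read-out: viable HepG2 cells reduce a prosubstrate to a NanoLuc substrate, giving a signal proportional to live cell number. Reads taken at 0, 8, 16, 24, 32 and 40 h of compound exposure at 37 C.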
A short description of experiment [6]: A CellTox Green Cytotoxicity Assay to monitor cytotoxicity in HepG2 cells - 24 hour (AID 1224878). Note: nearly all actives have a fitted effect of over 45% in size. Summed up:
as §1

Experiment [7] can be described thus: qHTS RealTime-Glo MT Cell Viability Assay in HEK293 cells - 0 hour (AID 1224880). Note: nearly all actives have a fitted effect of over 45% in size. Summed up:
(§2)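 Viable HEK293 cells reduce a cell-permeant prosubstrate; the product diffuses out and is consumed by NanoLuc in the medium to give light. Compounds went in after a 5 h incubation and plates were read over the treatment course.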

Experiment [8] can be described thus: qHTS RealTime-Glo MT Cell Viability Assay in HEK293 cells - 40 hour (AID 1224874). Note: nearly all actives have a fitted effect of over 50% in size. To be noted: RealTime-Glo luminescence; max response: active compounds read low. Summed up:
as §2

A short description of experiment [9]: A CellTox Green Cytotoxicity Assay to monitor cytotoxicity in HepG2 cells - 40 hour (AID 1224879). Note: nearly all actives have a fitted effect of over 40% in size. Summed up:
as §1

Results filed as inconclusive are left out. A number with no mark means an inactive call. Calls of active or inactive are those of the source. Calls come from the whole dose curve; as a rule, active = well fitted curve in the direction sought with a large enough effect in the repeat runs; inconclusive = weak or mixed curves; inactive = no such curve, though single readings can be large; an effect the other way counts as inactive or inconclusive.
% is set by controls: 0 for no effect and ±100 for the full control effect; potency is the fitted concentration of half-maximal effect.

For `O=C1C(=O)c2ccccc2C(O)=C1C1CCC(c2ccc(Cl)cc2)CC1` (configuration not stated), the Potency result in experiment [1], in [2], in experiment [3], in experiment [4], in [5] and in experiment [6] was “inactive” in each case. Besides, the Potency in experiment [7] was 7.56 µM (active).

Regarding `O=[N+]([O-])c1ccc(Nc2ccc(Nc3ccccc3)c(S(=O)(=O)O)c2)c([N+](=O)[O-])c1`, the Potency entry in [2], in experiment [3], in [4], in [5], in experiment [6] and in experiment [9] was “inactive” throughout. Moreover, in experiment [7], the Potency entry was “inactive”. Moreover, in experiment [8], the max response was 5.22%.

`O=c1c(O)c(-c2ccc(O)cc2)oc2cc(O)cc(O)c12`: the Potency entry in experiment [2], in experiment [3], in experiment [4], in [5], in experiment [6] and in experiment [9] was “inactive” each time. In addition, the Potency entry in experiment [7] is “inactive”.

Consider `Cc1cccc(O)c1N`, for which the Potency result in [1], in experiment [2], in [3], in experiment [4], in experiment [5] and in experiment [6] was “inactive” throughout. The Potency result in experiment [9] and in experiment [7] was “inactive” each time.

For `CC(=O)Oc1ccc([N+](=O)[O-])cc1CCl`, the Potency entry in experiment [2], in [3], in experiment [4], in [5], in experiment [6] and in experiment [9] was “inactive” throughout. In addition, in experiment [7], the Potency result is “inactive”. For the same compound, the Potency in experiment [8] is 3.47 µM (active).

As to `CCCC(C(=O)OCCN(CC)CC)(c1ccccc1)c1ccccc1`, the Potency result in experiment [2] and in experiment [5] was “inactive” each time. Besides, the Potency in [8] is 21.3 µM (active).

For the compound `C[C@@H](O[C@H]1OCCN(Cc2n[nH]c(=O)[nH]2)[C@H]1c1ccc(F)cc1)c1cc(C(F)(F)F)cc(C(F)(F)F)c1`, the Potency is 16.9 µM (active) in [8], 16.9 µM (active) in experiment [4], 15.1 µM (active) in experiment [6] and 16.9 µM (active) in experiment [9]. Also, in [7], the Potency entry was “inactive”.

As to `Cc1cc(O)ccc1O`, the Potency result in [2], in [4], in [5], in experiment [6], in experiment [9] and in experiment [7] was “inactive” throughout.

For `Oc1ccc(Cl)c2cccnc12`, the Potency entry in [1], in experiment [2], in [3], in [4], in experiment [5] and in experiment [6] was “inactive” each time. Moreover, in experiment [7], the Potency result is “inactive”.

Consider `CN1CCCC(CC2c3ccccc3Sc3ccccc32)C1` (configuration not stated), for which the Potency result in [2] is “inactive”. In addition, the Potency in experiment [8] was 23.9 µM (active); in experiment [3], 23.9 µM (active); in experiment [4], 23.9 µM (active); in experiment [5], 23.9 µM (active); in experiment [6], 21.3 µM (active); in [9], 23.9 µM (active).

Turning to `Oc1cc2c(cc1O)[C@H]1c3ccc(O)c(O)c3OC[C@@]1(O)C2`, the Potency is 39.4 µM (active) in [2], 49.6 µM (active) in experiment [3] and 55.6 µM (active) in experiment [5]. The max response in experiment [8] is -26.5%. Moreover, the Potency result in experiment [4], in [6] and in [7] was “inactive” in each case.

On to `CC(C)(c1ccccc1)c1ccccc1`, for which the Potency result in experiment [2], in [4], in experiment [5], in experiment [6], in experiment [9] and in experiment [7] was “inactive” throughout. The max response in experiment [8] is -9.58%. The Potency in experiment [3] was 51.1 µM (active).

As to `O=c1cc(-c2ccccc2)oc2cc(O)cc(O)c12`, the Potency entry in experiment [2], in experiment [3], in [4] and in experiment [7] was “inactive” each time.

`C=CC(=O)OCC1CC2CC1C1CCC(COC(=O)C=C)C21` (configuration not stated): the figures for the Potency in [3], in experiment [6] and in [9] were 49 µM (active), 49 µM (active) and 38.9 µM (active), respectively. In addition, the Potency entry in experiment [4] and in experiment [7] was “inactive” each time.

`O=C(Cn1ccnc1[N+](=O)[O-])NCCO`: the Potency result in experiment [2], in experiment [3], in [4], in [5], in experiment [6] and in [9] was “inactive” throughout. For the same compound, the Potency result in [7] is “inactive”. For the same compound, the max response in experiment [8] is 4.23%.

In the case of `Cc1ccccc1N=C(N)Nc1ccccc1C`, the Potency entry in experiment [2], in experiment [3], in [4], in experiment [5], in experiment [6] and in [9] was “inactive” throughout. The Potency entry in experiment [7] was “inactive”. For the same compound, the max response in [8] was -12.1%.

Take `CC1(CN2CCC(n3c(=O)[nH]c4ccccc43)CC2)OCc2ccccc2-n2cccc21` (configuration not stated): the Potency in experiment [1] is 10.7 µM (active); in [8], 19 µM (active). Moreover, the Potency entry in experiment [3], in experiment [4], in experiment [6] and in experiment [7] was “inactive” each time.

As for `CN1C[C@H](C(=O)N[C@]2(C)O[C@@]3(O)[C@@H]4CCCN4C(=O)[C@H](Cc4ccccc4)N3C2=O)C[C@@H]2c3cccc4[nH]cc(c34)C[C@H]21`, the Potency in [8] is 12 µM (active).

Turning to `CCCCCC#CC(=O)OC`, the Potency result in [1], in [3], in experiment [4], in experiment [5], in experiment [6] and in experiment [9] was “inactive” each time. For the same compound, the Potency result in [7] was “inactive”.

In the case of `c1csc(SSc2cccs2)c1`, the Potency result in experiment [3], in experiment [4] and in experiment [7] was “inactive” in each case. Further, in [9], the Potency is 54.9 µM (active).

As for `CC(C)c1nc(CN(C)C(=O)N[C@H](C(=O)N[C@@H](Cc2ccccc2)C[C@H](O)[C@H](Cc2ccccc2)NC(=O)OCc2cncs2)C(C)C)cs1`, the Potency entry in experiment [2], in experiment [4], in experiment [5], in experiment [6] and in experiment [7] was “inactive” in each case. Further, the Potency in experiment [8] and in experiment [9] was 21.3 µM (active) in each case.

Take `CS(=O)(=O)c1ccc(-c2cn3ccccc3n2)cc1`: the Potency entry in experiment [3], in experiment [4], in experiment [5] and in experiment [7] was “inactive” throughout.

Regarding `Nc1ccc(N=Nc2ccccc2)c(N)c1`, the Potency in experiment [1] was 42.7 µM (active); in [8] it was 38.1 µM (active). Besides, the Potency result in [3], in experiment [4], in [5], in experiment [6] and in [9] was “inactive” in each case.
